Measurements from the supplement of paper PMC9446081.
The whole screen tested about 39,000 compounds, of which about 220 (0.56%) showed activity. Only a selection was taken, and actives are over-represented in it overall. Unmarked numbers belong to inactive results.

Test system: Escherichia coli K-12 BW25113
Test: relative growth (OD600 normalised to plate interquartile mean) (fraction); higher = less growth inhibition, active = 0.2 or less
Conditions: 50 µM; LB; incubation time: overnight (16-24 h)
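Note: Wild-type cells incubated without shaking, value is the mean of two biological replicates.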

Structure (SMILES)	relative growth
CCCCCCCCCCCCCCCCCCCC(=O)N[C@H]1CC[C@@]2(C)[C@@H](C1)C[C@@H](O)[C@@H]1[C@@H]2C[C@H](O)[C@]2(C)[C@@H]([C@H](C)CCC(=O)O)CC[C@@H]12	1.02
Cc1ccc(S(=O)(=O)Nc2ccc3c(c2)C(=O)N([C@H](C)CO)C[C@@H](C)[C@@H](CN(C)C(=O)c2ccccc2)OCCCC[C@H](C)O3)cc1	1.01
C[C@@H]1CCCCO[C@H](CN(C)Cc2ccncc2)[C@H](C)CN([C@H](C)CO)C(=O)c2cc(NC(=O)Nc3ccccc3)ccc2O1	0.834
CN(C)c1cc(CNCC(C)(C)C)c(O)c2c1C[C@H]1C[C@H]3[C@H](N(C)C)C(=O)[C@H](C(N)=O)C(=O)[C@@]3(O)C(=O)[C@@H]1C2=O	0.0692 (active)
C[C@@H]1CCCCO[C@@H](CN(C)C(=O)Nc2ccc(C(F)(F)F)cc2)[C@H](C)CN([C@H](C)CO)C(=O)c2cc(NS(=O)(=O)c3cccs3)ccc2O1	1.03
Cc1noc(C)c1NC(=O)Nc1ccc2c(c1)C(=O)N([C@@H](C)CO)C[C@@H](C)[C@@H](CN(C)C(=O)c1ccccc1)OCCCC[C@@H](C)O2	0.977
COc1ccc(NC(=O)N(C)C[C@H]2OCCCC[C@@H](C)Oc3ccc(NC(=O)c4ccccc4)cc3C(=O)N([C@@H](C)CO)C[C@H]2C)cc1	0.994
C[C@H]1CN([C@@H](C)CO)C(=O)CCCn2nncc2CO[C@@H]1CN(C)Cc1cccc2c1OCCCO2	0.992
COc1ccc(NC(=O)N(C)C[C@@H]2Oc3c(NC(=O)CCCCCC(=O)Nc4ccccc4N)cccc3C(=O)N([C@H](C)CO)C[C@H]2C)cc1	1.01
C[C@@H]1CN([C@@H](C)CO)C(=O)c2cc(NS(=O)(=O)c3ccc(Cl)cc3)ccc2O[C@@H](C)CCCCO[C@H]1CN(C)Cc1ccncc1	1.01
O=C(O)c1cn(C2CC2)c2cc(N3CCNCC3)c(F)cc2c1=O	0.0478 (active)
C[C@H](CO)N1C[C@H](C)[C@@H](CN(C)Cc2ccc3c(c2)OCO3)Oc2c(NC(=O)c3cnccn3)cccc2C1=O	0.969
O=C(c1ccccc1F)N1CCNCC1	0.999
Oc1c(I)cc(Cl)c2cccnc12	0.463
COc1ccc(S(=O)(=O)Nc2ccc3c(c2)C(=O)N([C@@H](C)CO)C[C@H](C)[C@H](CN(C)S(=O)(=O)c2ccc(F)cc2)O3)cc1	1
C[C@@H]1CN([C@H](C)CO)C(=O)Cc2cc(NC(=O)Cc3cn(C)c4ccccc34)ccc2O[C@H]1CN(C)CC1CCCCC1	1.02
N[C@@H](C(=O)N[C@@H]1C(=O)N2C(C(=O)O)=C(Cl)CC[C@H]12)c1ccccc1	0.0311 (active)
COc1ccc(C(=O)O)c(O)c1OC	1.03
CN(C)CCOC(c1ccccc1)c1ccccc1.Cl	1.12
C[C@@H]1CCCCO[C@@H](CN(C)C(=O)NC2CCCCC2)[C@@H](C)CN([C@H](C)CO)C(=O)c2cc(NC(=O)C3CCCCC3)ccc2O1	1.02
C[C@H]1CN([C@@H](C)CO)S(=O)(=O)c2ccc(Br)cc2O[C@@H]1CN(C)C(=O)c1cccnc1	0.972
COc1ccc(S(=O)(=O)N(C)C[C@H]2Oc3ccc(NS(=O)(=O)c4ccc(F)cc4)cc3C(=O)N([C@H](C)CO)C[C@H]2C)cc1	1.02
CCC(C)C1NC(=O)C(CCNCS(=O)(=O)[O-])NC(=O)C(NC(=O)C(CCNCS(=O)(=O)[O-])NC(=O)C(NC(=O)C(CCNCS(=O)(=O)[O-])NC(=O)CCCCC(C)C)C(C)O)CCNC(=O)C(C(C)O)NC(=O)C(CCNCS(=O)(=O)[O-])NC(=O)C(CCNCS(=O)(=O)[O-])NC(=O)C(C(C)CC)NC1=O.[Na+].[Na+].[Na+].[Na+].[Na+] (stereo unspecified)	0.0529 (active)
Cc1ccc(S(=O)(=O)Nc2ccc3c(c2)C(=O)N([C@@H](C)CO)C[C@H](C)[C@@H](CN(C)S(=O)(=O)c2cn(C)cn2)O3)cc1	0.932
COc1c(N2CCNC(C)C2)c(F)cc2c(=O)c(C(=O)O)cn(C3CC3)c12 (stereo unspecified)	0.0431 (active)
CN(C)CCC=C1c2ccccc2CCc2ccccc21.Cl	0.976
